In all, about 370,000 compounds went through this assay and about 3,100 (0.84%) were called active. The sample as a whole holds a higher share of actives than the screen did. Values without a mark were called inactive.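 How the source made its calls: active means inhibition above the mean of compounds lying between control limits plus 3 SD, set per campaign (cut at about 8.5% in these data); inactive means the rest.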
Each molecule was assayed against Disintegrin and metalloproteinase domain-containing protein 17 (Homo sapiens) (UniProt P78536) (assay: inhibition of ADAM17 peptide cleavage – biochemical, QFRET, primary screen (AID 720648;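 further: 0% = DMSO-only wells as the low control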)). Conditions: recombinant ADAM17, EDANS/DABCYL FRET peptide cleavage; at 6.95 µM; hits give high values.
Disintegrin and metalloproteinase domain-containing protein 17 (Homo sapiens), sequence (P78536 215-824 limits assumed): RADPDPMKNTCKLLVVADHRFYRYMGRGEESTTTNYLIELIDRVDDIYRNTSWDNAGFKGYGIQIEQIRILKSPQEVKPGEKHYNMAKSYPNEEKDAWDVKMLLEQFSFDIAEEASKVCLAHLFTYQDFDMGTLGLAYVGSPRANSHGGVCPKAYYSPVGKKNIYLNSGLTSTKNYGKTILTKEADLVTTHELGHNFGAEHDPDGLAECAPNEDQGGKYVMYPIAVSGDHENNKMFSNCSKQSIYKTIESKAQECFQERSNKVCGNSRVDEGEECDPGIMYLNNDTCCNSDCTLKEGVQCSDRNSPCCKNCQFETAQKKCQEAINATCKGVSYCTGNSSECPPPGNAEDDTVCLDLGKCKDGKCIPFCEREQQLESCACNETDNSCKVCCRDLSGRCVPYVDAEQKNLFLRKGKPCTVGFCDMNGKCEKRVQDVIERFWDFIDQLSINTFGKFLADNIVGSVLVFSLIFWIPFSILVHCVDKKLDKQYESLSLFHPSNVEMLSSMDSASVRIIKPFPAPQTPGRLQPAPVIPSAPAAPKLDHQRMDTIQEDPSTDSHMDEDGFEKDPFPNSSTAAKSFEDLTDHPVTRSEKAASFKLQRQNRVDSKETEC

| SMILES | inhibition |
| --- | --- |
| CCN(CC)C(=O)CC[C@@H]1CC[C@]2(CCCN(S(=O)(=O)C3CCCCC3)C2)O1 | -0.83% |
| COc1ccc(S[C@]2(C(=O)N(C)C)CC(=O)N(c3ccc(OC)cc3)[C@@H]2c2ccc(OC)cc2)cc1 | 3.23% |
| COc1cccc(/C=N/NC(=O)c2cccc([N+](=O)[O-])c2)c1OS(=O)(=O)c1ccc(C)cc1 | 9.36% (active) |
| CS(=O)(=O)Nc1cccc(C2=NN(C(=O)c3cccc(F)c3)C(c3cccs3)C2)c1 (stereo unspecified) | 1.09% |
| O=C1CCC2(CCC(c3ccc(Cl)cc3)CC2)N1CCO (stereo unspecified) | 1.61% |
| COc1ccc(CN(C(=O)c2cccs2)c2nccs2)cc1OC | 0.3% |
| COC(=O)[C@]12C[C@H](CC(=O)NCc3ccccc3)C(=O)N(CCC3=CCCCC3)C1=C[C@H](C(C)C)O[C@@H]2C1CC1 | 6.48% |
| C/C(Cl)=C\Cn1c(Nc2cccc(C)c2)nc2c1c(=O)n(C)c(=O)n2C | 1.3% |
| C#CCN(C[C@H]1[C@H](OC(=O)NC2CCCC2)[C@H](OC(=O)NC2CCCC2)C[C@H]2C(=O)N(c3ccccc3)C(=O)[C@@H]12)S(=O)(=O)c1ccc(C)cc1 | 9.64% (active) |
| CCCNC(=O)C1CC(=O)N(c2ccc(OCc3ccccc3)cc2)C1 (stereo unspecified) | -1.62% |
| COc1ccc(-c2cc(-c3nnc(SCC(=O)Nc4cccc5ccccc45)n3N)[nH]n2)cc1 | -3.93% |
| CCN1C(=O)[C@H]2[C@@H](c3ccc(C(F)(F)F)cc3)N[C@]3(CCCN(Cc4ccc(Br)cc4)C3=O)[C@H]2C1=O | 0.02% |
| Fc1ccc2nc(COCc3nc4ccc(F)cc4[nH]3)[nH]c2c1 | -1.4% |
| CCCCC(=O)N[C@@H]1CC[C@@]23CCCN2C(=O)CCC[C@H]3[C@H]1C | -6.42% |
| CN(Cc1ccc(F)cc1)C(=O)COc1ccc2ccccc2c1 | -3.83% |
| COc1ccc(Cl)cc1C=CC=NNC(=O)c1ccncc1 | -4.19% |
| COC(=O)[C@H](C(C)C)N(CCCc1cn(Cc2ccccc2)nn1)S(=O)(=O)c1ccc(F)cc1Br | 2.02% |
| O=S1(=O)c2ccc(Br)cc2OC[C@H](Cc2ccccc2)N1Cc1cn(Cc2ccccc2)nn1 | -10.2% |
| COc1ccccc1CC1(C)C(=O)Nc2ccc(OC(F)(F)F)cc21 (stereo unspecified) | 6.39% |
| COc1cccc(NC(=O)C2c3cc(OC)c(OC)cc3C(=O)N(C)C2c2cccnc2)c1 (stereo unspecified) | 1.58% |
| COC(=O)C[C@@H]1CC[C@H]2[C@@H](COc3ccc(NS(=O)(=O)CC(F)(F)F)cc3C(=O)N2C)O1 | -6.55% |
| COc1cccc(C2CC(c3ccccc3)=NN2S(=O)(=O)c2ccccc2)c1OC (stereo unspecified) | 14% (active) |
| O=C(c1ccccc1)N1CCN(c2ccc([N+](=O)[O-])c(NCc3ccco3)c2)CC1 | 9.15% (active) |

| SMILES | inhibition |
| --- | --- |
| COc1ccc(C(N)c2csc(NC(=O)Nc3cccc(C(F)(F)F)c3)n2)cc1 (stereo unspecified) | 13.7% (active) |
| COc1ccc(CCNc2cc(N3CCN(C(=O)c4ccccc4OC)CC3)ccc2[N+](=O)[O-])cc1OC | -5.46% |
| CCOc1cc(C(=S)N2CCOCC2)ccc1OS(=O)(=O)c1ccc(Br)cc1 | -3.87% |
| COc1ccc(OC)c(-c2c(=O)n(OCc3ccccc3Br)c3ccccc3[n+]2[O-])c1 | 0.86% |
| O=C(N1CCOCC1)N1CC[C@H]2[C@H](CCCN2Cc2ccc(F)cc2)C1 | -3.39% |
| Cc1ccc(NC(=O)CCNS(=O)(=O)c2ccc3c(c2)oc(=O)n3C)cc1C | 1.53% |
| O=C(COc1ccc(Cl)cc1)N1CCN(c2cccc(C(F)(F)F)c2)CC1 | 13.9% (active) |
| COc1cccc(NC(=O)CCNS(=O)(=O)c2ccc3c(c2)oc(=O)n3C)c1 | -2.66% |
| CC(C)Oc1ccc(C2NC(=O)NC2=O)cc1 (stereo unspecified) | -3.2% |
| CSCCC(NC(=O)COc1ccccc1)C(=O)N1CCN(c2cccc(C(F)(F)F)c2)CC1 (stereo unspecified) | 0.72% |
| CCOc1ccc(Nc2nc(Cc3nnc(SCC(=O)c4ccc(C)cc4)o3)cs2)cc1 | 13.7% (active) |
| CC(C)CNc1cccc2c1S(=O)(=O)N(Cc1cn(Cc3ccccc3C(F)(F)F)nn1)Cc1ccccc1O2 | -9.08% |
| C=CCn1c(SCC(=O)Nc2ccc(NC(C)=O)cc2)nc2sc(C)c(C)c2c1=O | -2.65% |
| CC(C)(C)OC(=O)NCc1cc(F)ccc1/C=C/S(=O)(=O)NCCc1ccccc1 | 4.18% |
| Cc1ccc(S(=O)(=O)N2CCN(C(=O)COC(=O)CNC(=O)c3ccc(C(C)(C)C)cc3)CC2)c(C)c1 | -2.11% |
| CCCCOCCCNC(=O)C[C@H]1C[C@@]2(C(=O)OC)C(=C[C@H](COCc3ccccc3)O[C@@H]2C)N(Cc2cccc3ccccc23)C1=O | 6.38% |
| COc1ccccc1C(=O)CSc1nnc(-c2ccccn2)n1-c1ccccc1 | -0.51% |
| COC(=O)c1c(C)oc(C)c1S(=O)(=O)NCc1ccc(Cl)cc1 | -1.53% |
| COP(=O)(O)CNC(=O)OCc1ccccc1 | 1.95% |
| COC(C(=O)Nc1ccc(S(=O)(=O)Nc2ccc(C)c(C)c2)cc1)c1ccccc1 (stereo unspecified) | 9.01% (active) |
| COc1cccc(Cn2cc(COC(=O)Nc3ccc(F)cc3)nn2)c1 | -1.05% |
| CN(C)c1ccc(NC(=O)NC2CCCCN(Cc3ccc(Cl)cc3)C2=O)cc1 (stereo unspecified) | 8.69% (active) |
| N#Cc1cccc(C(=O)NCC2CCN(C(=O)C(=O)c3cc4ccccc4o3)CC2)c1 | -3.28% |

| SMILES | inhibition |
| --- | --- |
| COc1ccc(-n2c(SCC(=O)Nc3ccc4c(c3)OCCO4)nnc2-c2ccc(Cl)cc2)cc1 | 4.24% |
| COc1ccc2c(C(C)c3ccc(N)cc3)cn(C)c2c1 (stereo unspecified) | 1.72% |
| CCC[C@H]1C(=O)CC[C@@]23CCCN2C(=O)CCC[C@@H]13 | -0.61% |
| FC(F)(F)Oc1ccccc1C(c1nnnn1C1CCCCC1)N1CCN(C/C=C/c2ccccc2)CC1 (stereo unspecified) | 9.77% (active) |
| COC(=O)[C@]12C[C@H](CC(=O)NCc3ccccc3)C(=O)N(Cc3ccccc3)C1=C[C@H](COCc1ccccc1)O[C@@H]2C | 1.65% |
| O=C(C1=C[C@H](c2ccc(C(F)(F)F)cc2)C[C@H](OCc2ccc(CO)cc2)O1)N1CCN(Cc2ccccc2)CC1 | 5.72% |
| CCOC(=O)c1cccc(NC(=O)CN(C)S(=O)(=O)c2ccc(-c3cocn3)s2)c1 | 9.31% (active) |
| COc1ccc(C(=O)Nc2ccc3nc(N4CCCCC4)cc(C)c3c2)cc1OC | -7.57% |
| O=C(C1CCCN1S(=O)(=O)c1ccccc1)N1CCc2ccccc2C1 (stereo unspecified) | 1.33% |
| O=C(Nc1cc(Cl)cc(Cl)c1)OCCN1CCCC12CCC(c1ccccc1)CC2 (stereo unspecified) | 1.56% |
| Cn1nc(C(F)(F)F)c(-c2ccc(F)cc2)c1NC(=O)CSCC(=O)O | -2.02% |
| CCN1C(=O)C(CC(=O)Nc2cc(C)ccc2C)SC1=Nc1ccc(S(N)(=O)=O)cc1 (stereo unspecified) | 9.07% (active) |
| Cc1cc(NC(=O)CN2C(=O)NC(CCc3ccccc3)C2=O)no1 (stereo unspecified) | -0.8% |
| Cc1ccc(C)c(NC(=O)CCS(=O)(=O)c2ccccc2)c1 | -3.15% |
| COc1ccc(CC(N)c2csc(NC(=O)Nc3ccc(C(C)C)cc3)n2)cc1 (stereo unspecified) | 2.77% |
| CCN1C(=O)C(=O)N(CC(=O)Nc2cc(C)ccc2C)C1=O | -0.07% |
| CCOC(=O)c1csc(NC(=O)C2CCCN(S(=O)(=O)c3ccc(Cl)s3)C2)n1 (stereo unspecified) | 1.07% |
| COC(=O)C1CN(CCc2ccccc2)CCS(=O)(=O)N1Cc1ccc(F)cc1 (stereo unspecified) | -9.15% |
| Cc1ccc(S(=O)(=O)c2c(COC(=O)c3cccc(Cl)c3)c(-c3ccccc3)nn2C)cc1 | -0.5% |
| CN(C(=O)c1cccc(NC(=O)Cc2cccc(NC(=O)C3CCCN(C(=O)C4CC4)C3)c2)c1)C1CCC1 (stereo unspecified) | -2.72% |
| CNC(=O)C[C@H]1C(=O)N(c2ccc(OC)cc2)C[C@@H]1Cc1ccccc1 | -1.23% |
| O=C(CSc1nnc(-c2cccs2)n1Cc1ccco1)c1ccc2c(c1)OCO2 | 1.24% |
| O=c1c2ccccc2ccc2ccc(P(=O)(O)O)cc12 | -16.1% |

| SMILES | inhibition |
| --- | --- |
| CCC(Oc1ccccc1C)C(=O)Nc1ccc(S(=O)(=O)Nc2cc(C)on2)cc1 (stereo unspecified) | -4.21% |
| COC(=O)[C@]12C[C@H](CC(=O)NCc3ccccc3)C(=O)N(CCc3ccc(OC)c(OC)c3)C1=C[C@H](C(C)(C)C)O[C@@H]2C | 7.1% |
| COc1ccc(C2CC=C(C(=O)O)C(c3ccccc3F)N2S(=O)(=O)c2ccc(C)cc2)cc1OC (stereo unspecified) | -3.14% |
| CN1C[C@]2(C=C3CCCCC3n3c(=O)n(-c4ccccc4)c(=O)n32)N=C1NC(=O)c1ccccc1 (stereo partly specified) | -0.93% |
| CN(C)[C@H]1CCN(c2cccc3c2S(=O)(=O)N2CC[C@H](C2)O3)C1 | -2.38% |
| CC(C)N1CCCCC(NC(=O)C(C)(C)C)C1=O (stereo unspecified) | -2.39% |
| CC(=O)c1cc(-c2ccc3ccccc3c2)c(=O)n2c1CCC2 | -8.84% |
| Cc1cccc(C(=O)Nc2c(-c3ccc(F)cc3)nc3ncccn23)c1 | -94.5% |
| CN(C)S(=O)(=O)c1cccc(NC(=O)COC(=O)c2cc(=O)[nH]c(=O)[nH]2)c1 | 0.24% |
| COc1cc(C(=O)NNC(=O)c2ccc(S(=O)(=O)N3CCCCC3)cc2)cc(OC)c1OC | 0.14% |
| Cc1ccc(-n2c(Cc3cccs3)nnc2SCC(=O)OC(C)C)cc1 | -0.84% |
| CCC(C)(C)NC(=O)C(c1cccn1C)N(Cc1ccc(C)cc1)C(=O)Cn1nnc2ccccc21 (stereo unspecified) | 0.71% |
| CCN=C1SC(CC(=O)Nc2ccc(C)cc2)C(=O)N1CC (stereo unspecified) | -7.43% |
| CCOC(=O)[C@@]12CCC3=C1N(CCC3)C(=O)[C@H](CC(=O)N1CCN(C(=O)c3ccco3)CC1)C2 | -6.34% |
| COCCNC(=O)C(c1ccc(C)o1)N(Cc1ccccc1)C(=O)Cn1nnc2ccccc21 (stereo unspecified) | 9.14% (active) |
| COc1ccc(S(=O)(=O)Nc2ccc(O)c(Sc3nc4ccccc4s3)c2)cc1 | 9.23% (active) |
| O=C(CSc1nnc(C2CC2)n1Cc1ccccc1)Nc1cccnc1Cl | -2.91% |
| CCOc1ccc(-n2c(SCC(=O)Nc3cc(C)c(NC(=O)c4ccccc4)cc3OC)nnc2-c2cccs2)cc1 | 10.6% (active) |
| COc1ccc(-c2cc(-c3nnc(SCc4ccc([N+](=O)[O-])cc4)n3N)[nH]n2)cc1 | -2.61% |
| C[C@@H]1COc2cccc(N3CCCC3)c2S(=O)(=O)N1C | -5.16% |
| Cc1ccc(NC(=S)NNC(=O)CSc2nnc(SCc3ccccc3Cl)s2)cc1 | 9.53% (active) |
| CC(=O)Nc1ccc(S(=O)(=O)Oc2ccc(Br)cc2C(=S)N2CCOCC2)cc1 | 9.15% (active) |
